HTT ATP protect – Huntington cell model cytoprotection by ATP luminescence. PC12 HTT-Q103 induced, cytoprotection, ATP luminescence, 40 h. Potency, µM (highest dose often 56.4 µM), actives largely listed as activators. 230,000 tested, 0.14% active. AID 1471; further: nearly all actives have a fitted effect of over 45% in size
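Rat PC12, Q103 Htt exon1-GFP fusion, ecdysone promoter; tebufenozide inducer 100 nM final; compound titration; qHTS, 1500 cells/well; ATPlite luminescent read.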
HPGD block – blocks human HPGD enzyme activity | P15428 | AID 894 | purified HPGD, NADH fluorescence kinetic, PGE2 substrate | Potency, µM, most hits filed as inhibitors | 150,000 tested, 4.3% active; active means well fitted inhibition curve with a large enough effect, not every such curve was filed as active; inconclusive means small, poorly fitted or top-dose-only effect, or another doubt; inactive means no such curve, though single readings can be large or run the other way
Target sequence (P15428 whole entry, looked up): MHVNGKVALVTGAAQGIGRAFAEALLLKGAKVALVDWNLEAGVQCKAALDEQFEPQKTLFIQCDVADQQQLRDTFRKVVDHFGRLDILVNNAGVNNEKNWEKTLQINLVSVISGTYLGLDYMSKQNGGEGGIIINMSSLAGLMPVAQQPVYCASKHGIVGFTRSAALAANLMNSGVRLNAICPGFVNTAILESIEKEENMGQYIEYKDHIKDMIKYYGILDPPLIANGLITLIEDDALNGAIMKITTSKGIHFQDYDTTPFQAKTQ
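20 nM HPGD preincubated 15 min at room temperature with compound in 50 mM Tris-HCl pH 8, 0.01% Tween 20. Started with 1 mM NAD+ and 30 uM prostaglandin E2; NADH fluorescence (360/450 nm) read 5 times over 30-s intervals, last minus first.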
HTT aggregate – mutant huntingtin aggregation inhibition; Potency, µM (doses to about 46.1 µM), actives largely listed as inhibitors; PC12 HttQ103-GFP aggregates, Acumen cytometry, 40 h; 220,000 tested, 1.1% active; AID 1688; further: nearly all actives have a fitted effect of over 60% in size
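Multiplexed with ATP-based cell death, this channel scores GFP aggregates in PC12 cells expressing inducible HTTex1-Q103-GFP. Induction used 100 nM tebufenozide; compounds were tested in concentration series.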
Lamin A splicing – modulators of lamin A splicing; HeLa LMNA splicing GFP/RFP minigene ratio, 48 h; Potency, µM (highest dose often 46.1 µM), usual class: inhibitors; 200,000 tested, 0.01% active; AID 1487; active means well fitted inhibition curve with a large enough effect in the signal ratio, with a control signal flat, not every such curve was filed as active; inconclusive means small, poorly fitted or top-dose-only effect, or effect the other way, or a change in a side signal; the % refers to the signal ratio
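Read-out is the ratio of GFP to DsRed2 object intensity, acquired by 488 nm laser-scanning cytometry on HeLa lamin A-EGFP minigene reporter cells. Compound incubation 48 hrs at 37 °C in Opti-MEM with 2% FBS; DMSO 0.5% final.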
ALDH1A1 inh – ALDH1A1 (human) enzyme inhibition | P00352 | Potency, µM (titrated, usually from 75.3 µM), usual class: inhibitors | Purified ALDH1A1, NADH fluorescence, propionaldehyde substrate | 220,000 tested, 7.3% active; active means well fitted inhibition curve with a large enough effect, not every such curve was filed as active; inconclusive means small, poorly fitted or top-dose-only effect, or another doubt; inactive means no such curve, though single readings can be large or run the other way
Target sequence (P00352 whole entry, looked up): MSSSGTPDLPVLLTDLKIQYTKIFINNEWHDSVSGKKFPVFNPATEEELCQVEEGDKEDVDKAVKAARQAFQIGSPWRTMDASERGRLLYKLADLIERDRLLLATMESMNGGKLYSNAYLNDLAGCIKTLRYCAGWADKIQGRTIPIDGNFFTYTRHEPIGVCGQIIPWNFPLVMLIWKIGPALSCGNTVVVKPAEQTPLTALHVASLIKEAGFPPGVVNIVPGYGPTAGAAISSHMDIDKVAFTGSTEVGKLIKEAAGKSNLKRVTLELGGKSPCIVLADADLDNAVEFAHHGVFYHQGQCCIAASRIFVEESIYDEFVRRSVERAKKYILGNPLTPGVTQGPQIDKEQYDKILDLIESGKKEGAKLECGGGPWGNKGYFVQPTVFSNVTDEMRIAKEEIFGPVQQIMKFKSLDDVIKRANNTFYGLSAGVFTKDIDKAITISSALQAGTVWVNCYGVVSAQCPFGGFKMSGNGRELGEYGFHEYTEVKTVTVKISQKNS
Large screens that a line does not name were inactive. Shown are actives, neighbours in structure and some others; about 8.8% of the full set was active somewhere. Unless noted, the call rests on the fitted dose curve; in most records, active means well fitted curve in the direction sought with a large enough effect; inconclusive means small, poorly fitted or top-dose-only effect, or another doubt; inactive means no such curve, though single readings can be large; an effect the other way counts as inactive or inconclusive.

Nc1ccc2oc(-c3cccc4ccccc34)nc2c1	HPGD block 22.4µM, ALDH1A1 inh inconclusive
CCCC(c1nnnn1Cc1ccco1)N1CCN(C(=O)c2ccco2)CC1 (stereo unspecified)	ALDH1A1 inh 12.6µM
COc1ccc(C)cc1NS(=O)(=O)c1ccc(NS(=O)(=O)c2ccc(NC(C)=O)cc2)cc1	ALDH1A1 inh 22.4µM
COc1cc(COCC(O)CN2CCc3ccccc3C2)cc(OC)c1OC (stereo unspecified)	none (no result: HPGD block, Lamin A splicing)
COc1c(C=O)c(O)cc2c1C(=O)c1ccccc1C2=O	HTT ATP protect inconclusive, ALDH1A1 inh 3.55µM (no result: HPGD block, HTT aggregate, Lamin A splicing)
COCCN(CCOC)c1ncnc2c1c(-c1ccccc1)cn2-c1ccc(C)c(Cl)c1	none (no result: HTT ATP protect, HPGD block, HTT aggregate, ALDH1A1 inh)
CC(=O)Nc1ccc(Nc2nnc(-c3ccc(C)c(S(=O)(=O)NCC4CCCO4)c3)c3ccccc23)cc1 (stereo unspecified)	none (no result: HPGD block, Lamin A splicing, ALDH1A1 inh)
COC(=O)/C=C/C(C)=C/C=C/C(C)=C/C=C/C=C(C)/C=C/C=C(C)/C=C/C(=O)O	ALDH1A1 inh inconclusive (no result: HTT ATP protect, HTT aggregate)
CCCCCCN(C(=O)CCCCCN1C(=O)NC(C2CC2)C(C(=O)OCc2ccccc2)=C1C)C(C(=O)NCCCC)c1ccc(OCC(=O)OC)c(C(=O)OC)c1 (stereo unspecified)	ALDH1A1 inh 13µM (no result: HTT aggregate, Lamin A splicing)
O=C1C2C3C=CC(C3=C(c3ccccc3)c3ccccc3)C2C(=O)N1CCO (stereo unspecified)	ALDH1A1 inh inconclusive
Cc1cc2nc(SCCOC(=O)Nc3ccc(Cl)cc3)nc(C)c2cc1C	HPGD block 14µM
CC(C)N(Cc1ccccc1)C(=O)/C=C/c1ccccc1[N+](=O)[O-]	Lamin A splicing inconclusive, ALDH1A1 inh 5.62µM (no result: HPGD block)
Cc1ccc(CN2CCSc3ccc(C(=O)N4CCN(c5ncccn5)CC4)cc32)cc1	HPGD block inconclusive, HTT aggregate 15.8µM, Lamin A splicing inconclusive, ALDH1A1 inh inconclusive
N=C1N=C(N)c2cc3ccccc3cc21	HPGD block inconclusive, ALDH1A1 inh inconclusive (no result: HTT aggregate, Lamin A splicing)
C=CCn1c(-c2ccc(OC)cc2)csc1=Nc1c(C)n(C)n(-c2ccccc2)c1=O	HTT ATP protect inconclusive, HTT aggregate 0.79µM, Lamin A splicing inconclusive
O=C1C(c2ccc(F)cc2)N(Cc2ccccc2Cl)C(=O)CN1C1CCCCC1 (stereo unspecified)	none (no result: HTT ATP protect, HPGD block, HTT aggregate, ALDH1A1 inh)
CSc1nc2sc3c(c2c(=O)n1C)CCCC3	ALDH1A1 inh inconclusive
COc1cccc(CN2CCN(Cc3ccc(OC)c(OC)c3)CC2CCO)c1 (stereo unspecified)	ALDH1A1 inh inconclusive (no result: HPGD block, Lamin A splicing)
COc1ccc(Cn2nnnc2CN(Cc2cc3ccc(C)cc3[nH]c2=O)C2CCCC2)cc1	Lamin A splicing inconclusive, ALDH1A1 inh 22µM
O=C(NCC1CCCO1)c1cccc(Br)c1 (stereo unspecified)	HPGD block 25µM
O=C1C(c2[nH]c3ccc(S(=O)(=O)O)cc3c2O)=Nc2ccc(S(=O)(=O)O)cc21	HPGD block inconclusive, ALDH1A1 inh inconclusive (no result: HTT aggregate, Lamin A splicing)
CCOc1cc(CNCc2ccncc2)cc(Br)c1OCc1ccccc1F	HTT aggregate 10µM
CCCC(=O)NCc1ccc2c(c1)cc(C)n2C	HPGD block 7.94µM
CC(=O)NC(CC(=O)NC1CCCCCC1)c1ccccc1 (stereo unspecified)	none
CN1C(=O)c2cccc3c(S(=O)(=O)Nc4ccccn4)ccc1c23	Lamin A splicing inconclusive, ALDH1A1 inh inconclusive
CCN1C(=O)CC(N2CCOCC2)C1=O (stereo unspecified)	none
COc1cccc(C(=O)CC2c3c(c(Br)c4c(c3OC)OCO4)CCN2C)c1 (stereo unspecified)	HPGD block inconclusive, ALDH1A1 inh 7.9µM (no result: HTT aggregate, Lamin A splicing)
COc1ccc(OCCn2c(NC(=O)c3ccco3)nc3ccccc32)cc1	HTT aggregate 10µM, Lamin A splicing inconclusive
Fc1ccc(Nc2ccnc(-c3ccc4c(c3)OCO4)n2)cc1	Lamin A splicing inconclusive (no result: HPGD block, HTT aggregate)
C=C(C)C1CC=C(C)/C(=N/NC(=O)c2ccc(NC(=O)c3cccc(C)c3)cc2)C1 (stereo unspecified)	none
CCOC(=O)c1c(N)sc(-c2ccccc2)c1C	HPGD block inconclusive, ALDH1A1 inh inconclusive
COc1ccc(C2C(C(=O)N3CCOCC3)c3ccccc3C(=O)N2c2ccc(OC)cc2)cc1 (stereo unspecified)	ALDH1A1 inh 14.1µM
S=C(Nc1ccc(Cl)cc1Cl)Nn1cnnc1	HPGD block 7.94µM
O=C1CCCN1CCCNC(=S)Nc1ccccc1	none (no result: HPGD block, Lamin A splicing, ALDH1A1 inh)
CN(NS(=O)(=O)c1ccccc1)c1nc2ccccc2nc1C(F)(F)F	none
Cc1ccc(Cl)c2c1NC(=O)C2(O)CC(=O)c1ccc(Br)cc1 (stereo unspecified)	HTT aggregate inconclusive, ALDH1A1 inh inconclusive
CN(C)c1ncc2ncc(=O)n(CCc3ccccc3)c2n1	Lamin A splicing inconclusive, ALDH1A1 inh inconclusive (no result: HPGD block, HTT aggregate)
N#Cc1cccc(NC(=O)N2CC3(CCN(C(=O)c4ccco4)CC3)C2)c1	ALDH1A1 inh 9.46µM (no result: HTT aggregate, Lamin A splicing)
Cc1ccc2cccnc2c1	HTT ATP protect 6.3µM, ALDH1A1 inh inconclusive (no result: HTT aggregate, Lamin A splicing)
CCn1c(O)c(N=NC(=O)CNC(=O)/C=C/c2ccco2)c2ccccc21	ALDH1A1 inh inconclusive
O=C1NC(=S)S/C1=C\c1coc2ccccc2c1=O	ALDH1A1 inh 8.91µM (no result: HTT ATP protect, HPGD block, Lamin A splicing)
COc1ccc(Cl)cc1NC(=O)Cn1c(=O)n2nc(C)nc2c2ccccc21	ALDH1A1 inh 7.94µM
COc1ccccc1CNC(=O)CN1C(=O)CCc2cc(S(=O)(=O)N3CCOCC3)ccc21	none (no result: HTT ATP protect, HPGD block, HTT aggregate, ALDH1A1 inh)
C[N+](C)(C)CCCSc1nc2ccccc2[nH]1	none (no result: HTT aggregate, Lamin A splicing)
Cc1c(C(=O)NN)sc(-c2ccccc2)c1C#N	ALDH1A1 inh 1.26µM (no result: HPGD block, Lamin A splicing)
Cc1ccc(-n2ncc(C(=O)NCc3ccco3)c2C2CCN(C(=O)OC(C)(C)C)CC2)cc1	none (no result: HTT ATP protect, HPGD block, HTT aggregate, ALDH1A1 inh)
CC(C)NC(=O)CN1CCN(c2ncccn2)CC1	ALDH1A1 inh 28µM
O=C(C1COc2ccccc2O1)N1CCN(c2ccccc2Cl)CC1 (stereo unspecified)	Lamin A splicing inconclusive (no result: HPGD block)
COc1ccc(NC(=O)CCC(=O)OCc2ccc([N+](=O)[O-])cc2)cc1	ALDH1A1 inh inconclusive (no result: HTT ATP protect, HPGD block, Lamin A splicing)
Cc1cc(C)c2c(-n3cccc3)c(C(=O)NNS(=O)(=O)c3ccc(Br)cc3)sc2n1	ALDH1A1 inh 0.0891µM
COC(=O)C1=C(CN2CCN(C)CC2)NC(=O)NC1c1cc(C)ccc1C (stereo unspecified)	none
Cc1ccc(C(=O)NN2C(=O)CSC2=S)cc1	none (no result: HTT ATP protect)
CN(C)/C=C/C(=O)c1ccc(-n2cccc2)cc1	Lamin A splicing inconclusive, ALDH1A1 inh inconclusive (no result: HPGD block)
O=C1CC(c2ccccc2)c2c(n3ncnc3[nH]c2=O)N1 (stereo unspecified)	none (no result: HTT ATP protect, HPGD block, HTT aggregate, ALDH1A1 inh)
Cc1cccc(CSc2nnc3[nH]c(=O)cc(-c4ccccc4)n23)c1	none (no result: HTT ATP protect, HPGD block, HTT aggregate, ALDH1A1 inh)
O=C(CSc1ccc(F)cc1)Nc1ccc(Br)cc1	ALDH1A1 inh 20µM (no result: HPGD block)

Compound activity: PubChem BioAssay, National Center for Advancing Translational Sciences (NCATS)
